Source: ChEMBL document CHEMBL3988442, “University of Dundee, Small-Polar-MMV Screening Library” (2021)
Among all 85,000 compounds or so, about 440 (0.52%) showed an effect of 50% or more. For the sample, strong results were picked, then their nearest neighbours and some compounds at random.

Test: In vitro enzyme assay to detect hydrolysis of chlorophenol red-beta-D-[…] directly proportional to the number of Toxoplasma stably expressing beta-galactosidase
Assay type: functional, organism-based, Toxoplasma gondii
Parameters: scale not given: in the data most compounds retested in dose-response had high values

## CN(C)C1CCN(S(=O)(=O)c2ncn(C)c2Cl)CC1
50 µM
  Percent Effect: -2.885%

## CS(=O)(=O)Nc1nn(Cc2ccc(F)cc2)cc1Br
10 µM
  Percent Effect: 62.42%

## COC(C)(C)C(=O)CSc1cc(C#N)ccn1
50 µM
  Percent Effect: 9.152%

## c1ccc(-c2cc[nH]n2)nc1
50 µM
  Percent Effect: -7.989%

## COCCNC(=O)NC(C)CCc1ccc(O)cc1 (configuration not stated)
50 µM
  Percent Effect: -3.348%

## COc1ccc(-c2cc(CNc3ncnc4c3CCNCC4)no2)cc1
10 µM
  Percent Effect: 5.898%

## COc1ccc(NS(=O)(=O)c2cnc(NC(C)=O)s2)cc1
10 µM
  Percent Effect: 74.55%

## CC(C)N(C)S(=O)(=O)NCCCN(C)c1ccccc1
50 µM
  Percent Effect: 0.05674%

## CC(CO)(CO)NC(=O)Nc1cc(Br)ccc1F
50 µM
  Percent Effect: 12.92%

## CN(CC(=O)Nc1ccsc1)C1CCS(=O)(=O)C1 (configuration not stated)
50 µM
  Percent Effect: -6.022%

## O=C(Nc1ccccn1)NC1CCN(c2ccccc2OC(F)F)C1 (configuration not stated)
10 µM
  Percent Effect: 20.62%

## CCS(=O)(=O)N(C)CC(=O)Nc1cc(C)on1
50 µM
  Percent Effect: -10.63%

## CC(N)C1(N2CCOCC2)CCCC1 (configuration not stated)
50 µM
  Percent Effect: -11.55%

## CN(C)CCCNCCC(Cc1ccccc1)C1CCOC(C)(C)C1.O=C(O)C(=O)O (configuration not stated)
10 µM
  Percent Effect: 77.21%

## CCOC(=O)NC1CCC(NC(=O)C2CCC2)CC1 (configuration not stated)
50 µM
  Percent Effect: 0.5853%

## C[C@@H]1CN(C(=O)c2csc(CN(C)C)n2)C[C@]1(C)O
50 µM
  Percent Effect: 11.61%

## CN(C)C(=O)CNC(CC(F)(F)F)c1ccc(Cl)cc1 (configuration not stated)
10 µM
  Percent Effect: 0.885%

## CNC(=O)CCSc1ccc2c(c1)OCCO2
50 µM
  Percent Effect: 0.7135%

## Cn1cccc1CNCC1CCCn2cc(C(C)(C)C)nc21 (configuration not stated)
10 µM
  Percent Effect: 2.504%

## COc1ccc(N2CCCN(CC(=O)N3CCNC(=O)C3)CC2)cc1
10 µM
  Percent Effect: -0.2401%

## OC(CNC1CCOCC1)c1cccc(OCc2ccccc2)c1 (configuration not stated)
10 µM
  Percent Effect: 6.488%

## O=C(NCCNc1ncccn1)C1CC(=O)N(Cc2ccccc2)C1 (configuration not stated)
10 µM
  Percent Effect: 14.32%

## NCC(C(=O)N1CCC2(CCC2)C1)c1ccccc1 (configuration not stated)
50 µM
  Percent Effect: 20.55%

## NCc1ccc(CN2CCCCC2)cc1
50 µM
  Percent Effect: 0.9541%

## CC(=O)N[C@H]1CCO[C@@H](c2cccc(NC(=O)c3ccc(=O)[nH]n3)c2)C1
10 µM
  Percent Effect: 71.09%

## N#Cc1ccc(CN2CCCC2=O)cc1
50 µM
  Percent Effect: 8.336%

## CN(C)CCNC(=O)c1cc(-c2cnc(N3CCCC3)nc2)cn1C.O=C(O)C(F)(F)F
10 µM
  Percent Effect: 16.58%

## Cn1cc(CN(C(=O)c2ccc(O)c(Cl)c2)C2CC2)cn1
10 µM
  Percent Effect: -12.14%

## CCN1C[C@H]2CCN(C(=O)NC)CC[C@H]2S1(=O)=O
10 µM
  Percent Effect: 59.16%

## COCC(=O)N[C@H]1CN(CCS(C)(=O)=O)C[C@@H]1C(C)C
50 µM
  Percent Effect: -7.194%

## Cc1cc(C2CCCN(CC(=O)Nc3nc4c(s3)CCC4)C2)n[nH]1 (configuration not stated)
10 µM
  Percent Effect: 56.52%

## C[C@H](N)c1ccc(F)cc1OC(F)F
50 µM
  Percent Effect: 1.744%

## CC(C)C(=O)N1CCN(c2ncnc3cc4c(cc23)OCCO4)CC1
10 µM
  Percent Effect: 49.63%

## Cc1cc(C)n(C2=NC(NCCC(C)C)c3c(sc4c3CCCC4)N2)n1 (configuration not stated)
10 µM
  Percent Effect: -32.33%

## Cc1ccc(OCCNC(=O)CN2CSCC2=O)cc1
50 µM
  Percent Effect: -3.002%

## CCCOc1ccccc1CCCNc1ncnc2oc(C)nc12
10 µM
  Percent Effect: 12.3%

## O=C(NCc1ccc2c(c1)OCO2)Nc1nccs1
50 µM
  Percent Effect: -9.702%

## Cn1cc(C(=O)NC2CC(C)(C)OC2(C)C)cn1 (configuration not stated)
50 µM
  Percent Effect: 6.396%

## CC(=O)c1cccc(NS(=O)(=O)c2cc(C)c(C(=O)O)s2)c1
10 µM
  Percent Effect: -0.4058%

## CN1CCC(CNC(=O)CCc2cccs2)C1 (configuration not stated)
50 µM
  Percent Effect: -16.97%

## c1cc(-c2nn3c(CN4CCOCC4)nnc3s2)ccn1
10 µM
  Percent Effect: 60.13%

## C[C@@H]1CN(C(=O)c2ccccc2C#N)C[C@]1(C)O
50 µM
  Percent Effect: 10.95%

## CNc1ncc2c(n1)CN(CCc1ccc(C)cc1)C2=O
10 µM
  Percent Effect: -16.2%

## CN1C(=O)[C@H]2CN(Cc3cccc(Cl)c3F)C[C@H]2C1=O
50 µM
  Percent Effect: -8.035%

## CCC(OC)C(=O)N1CC(Oc2ccccc2F)C1 (configuration not stated)
50 µM
  Percent Effect: -7.864%

## O[C@@H]1CN(c2nc3ccccc3s2)CC[C@H]1c1ccc2c(c1)OCO2
10 µM
  Percent Effect: 53.23%

## O=S(=O)(NCC1(O)CCOc2ccccc21)c1ccc(Cl)s1 (configuration not stated)
10 µM
  Percent Effect: 4.661%

## Cc1ccc(C(=O)Nc2cc(C(C)C)n[nH]2)cn1
10 µM
  Percent Effect: -1.588%

## Cc1ccc(CNCCN2CCOCC2)s1
50 µM
  Percent Effect: -0.4782%

## CS(=O)(=O)NCC(=O)NCc1cnn2ccccc12
50 µM
  Percent Effect: -11.78%

## O=C(CN1CCCC(c2ccn[nH]2)C1)Nc1nc2c(s1)CCC2 (configuration not stated)
10 µM
  Percent Effect: 42.36%

## CCn1ccc(C(=O)NCc2ccco2)n1
50 µM
  Percent Effect: -13.38%

## Cc1nn(C)c2c(=O)n(Cc3ccccc3)nnc12
10 µM
  Percent Effect: 61.89%

## CC(=O)Nc1ncc(S(=O)(=O)Nc2cccc(O)c2)s1
10 µM
  Percent Effect: 62.29%

## CC(O)CN1CCN(Cc2cccc(C(=O)N3CCCCC3)c2)CC1 (configuration not stated)
10 µM
  Percent Effect: 67.87%

## CCN1CCN(Cc2c(-c3ccco3)[nH]c3ncccc23)CC1
10 µM
  Percent Effect: -25.08%

## CCN1C(=O)C[C@H](CN)[C@H]1c1ccncc1
50 µM
  Percent Effect: 4.591%

## COc1cc(OC)cc(N2CC(N)CC2=O)c1 (configuration not stated)
50 µM
  Percent Effect: 17.36%

## Cl.NC1CCc2nc(-c3cccnc3)nc(Nc3ccc(F)cc3)c2C1 (configuration not stated)
10 µM
  Percent Effect: 24.29%

## CC(NC(=O)c1ccc(Br)cc1)C(=O)N1CCOCC1 (configuration not stated)
50 µM
  Percent Effect: -8.67%

## NCCC(=O)N1CCCC(CCc2ccc(F)cc2)C1 (configuration not stated)
50 µM
  Percent Effect: 62.64%

## OC(CNC1CCSCC1)c1cccc(OCc2ccccc2)c1 (configuration not stated)
10 µM
  Percent Effect: 40.53%

## Cc1cc(NCCO)nc(N2CCC(Cc3ccccc3)CC2)c1C#N.O=C(O)C(=O)O
10 µM
  Percent Effect: 62.98%

## c1ccc(-c2noc(CN3CCOC(Cn4cccn4)C3)n2)nc1 (configuration not stated)
10 µM
  Percent Effect: 4.093%

## COc1c(C(=O)NCc2cnn(C)c2C)nnn1Cc1ccccc1
10 µM
  Percent Effect: 65.52%

## CN(C)S(=O)(=O)c1ccc(-c2nc(C#N)c(NC3CCCCC3)o2)o1
10 µM
  Percent Effect: 3.806%

## CCCNCc1ccc(OCc2ccc3c(c2)OCCO3)cc1.Cl
10 µM
  Percent Effect: 26.87%

## CCC1=NC(SCC(=O)c2ccc(Cl)cc2)c2cc(CC)sc2N1 (configuration not stated)
10 µM
  Percent Effect: 23.77%

## CC(NC(=O)C1CCNCC1)c1cccc(F)c1 (configuration not stated)
50 µM
  Percent Effect: 17.33%

## Cc1nc(C2(NCc3c(C)nn(C)c3N3CCOCC3)CCC2)no1
10 µM
  Percent Effect: 56.3%

## COC(=O)c1cn(CC(=O)Nc2cccc(F)c2)nn1
50 µM
  Percent Effect: -28.09%

## CCN(Cc1c(F)cccc1Cl)c1cc(C2CCNCC2)nc(C)n1
10 µM
  Percent Effect: 79.97%

## O=C(OCCOc1cccnc1)C1CC1
50 µM
  Percent Effect: 43.8%

## O=C(NCCC1=CCCCC1)c1cc(-c2ccc(O)cc2)n[nH]1
10 µM
  Percent Effect: 74.79%

## CCC(N)c1ccccc1OCC(=O)N(C)C (configuration not stated)
50 µM
  Percent Effect: -2.206%

## CCn1nc(C)c2ncnc(N3CCCC(C)C3)c21 (configuration not stated)
10 µM
  Percent Effect: 16.85%

## CC(NC(=O)NCCCN1CCCC1=O)c1nncn1C (configuration not stated)
10 µM
  Percent Effect: 85.8%

## CC(C)=CCN1CCOC(Cn2nc(C)cc2C)C1 (configuration not stated)
10 µM
  Percent Effect: 97.95%

## Cc1noc(NC(=O)c2ccc(F)cc2)n1
10 µM
  Percent Effect: -4.949%

## NC(=O)C[C@@H](N)c1ccccc1Cl
50 µM
  Percent Effect: 50.18%

## Cc1c(Cl)c(C(=O)N2CCCCC2)nn1C
50 µM
  Percent Effect: 24.41%

## CN1N=C(C(=O)NCCn2cccc2)CCC1=O
50 µM
  Percent Effect: 4.885%

## CNC(C)(C)c1ccc2c(c1)OCO2
50 µM
  Percent Effect: -13.39%

## COc1cccc(N2Cc3nc(=O)[nH]n3C2=O)c1
10 µM
  Percent Effect: -7.908%

## CC(N)C(=O)N(C)C1CCOCC1 (configuration not stated)
50 µM
  Percent Effect: -25.47%

## O=C1CNCN1Cc1ccccc1
50 µM
  Percent Effect: 2.533%

## COCCNc1nnc(-c2ccc(C)nc2)s1
10 µM
  Percent Effect: 91.21%

## CN(C)S(=O)(=O)N1CC(=O)NCC1(C)C
50 µM
  Percent Effect: 14.19%

## CCNC(=O)CNc1nccc(OC)n1
50 µM
  Percent Effect: 5.07%

## CN(CCN)S(=O)(=O)c1cccs1
50 µM
  Percent Effect: -2.794%

## CN(Cc1ccccc1)C(=O)CN1CCCC(Cn2cncn2)C1 (configuration not stated)
10 µM
  Percent Effect: -36.27%

## CC(=O)N1CCN(c2nccn2C)CC1
50 µM
  Percent Effect: 15.57%

## CS(=O)(=O)N1CCN(C(=O)c2cnn3c2OCCC3)CC1
10 µM
  Percent Effect: -9.448%

## COc1ccc(C)cc1CNC(=O)C1=NN(c2ccccc2)C(=O)CN1
10 µM
  Percent Effect: 14.43%

## Cc1nn(C)c2c(=O)n(Cc3ccc(C#N)cc3)nnc12
10 µM
  Percent Effect: 39.12%

## CC1CCCN(Cn2nccc2-c2cccnc2)C1 (configuration not stated)
50 µM
  Percent Effect: 7.827%

## CSc1ccccc1C(=O)NCCSc1nnnn1C
50 µM
  Percent Effect: -10.69%

## CCc1c(C)nc(-n2nc(C3CC3)cc2NC(C)=O)[nH]c1=O
10 µM
  Percent Effect: -1.935%

## NC1CN(S(=O)(=O)c2ccc3c(c2)OCCO3)C1
50 µM
  Percent Effect: 61.03%

## O=C(Cn1cc(Br)cn1)Nc1ccc2c(c1)OCCO2
50 µM
  Percent Effect: -0.8097%

## Cc1c(C(=O)N2CCC(C(O)c3ccc(Cl)cc3)CC2)cnn1C (configuration not stated)
10 µM
  Percent Effect: -2.382%

## OCCCN(Cc1ccccc1)Cc1ccccn1
50 µM
  Percent Effect: -0.1376%

## CN(C)C(=O)NCCNc1cccc(Br)c1
50 µM
  Percent Effect: -13.02%

## NCCN1CCc2c(Cl)cccc2C1=O
50 µM
  Percent Effect: 17.2%

## CCc1cc(=O)[nH]c(-c2ccc(NCCC(C)O)nc2)n1 (configuration not stated)
10 µM
  Percent Effect: 3.239%

## OCCN(CCO)Cc1ccc(Br)c2cccnc12
10 µM
  Percent Effect: 9.5%

## Cc1cc(NCCCOC(C)C)c2nncn2n1
10 µM
  Percent Effect: 73.87%

## O=C(c1cnccn1)N1CCc2ncc(CN3CCOCC3)n2CC1
10 µM
  Percent Effect: -7.352%

## Cc1cn2c(n1)C(CNCC1=Cc3ccccc3OC1)CCC2 (configuration not stated)
10 µM
  Percent Effect: -4.432%

## O=C(NCc1ccc2c(c1)OCO2)N1CCCCC1
50 µM
  Percent Effect: -4.35%

## CCC(OCCO)c1ccccc1 (configuration not stated)
50 µM
  Percent Effect: -3.537%

## CCCc1cc(=O)[nH]c(-n2nc(C3CC3)cc2N)n1
10 µM
  Percent Effect: 94.33%

## C1CCC(COCCc2noc(C3CNC3)n2)C1
50 µM
  Percent Effect: 57.88%

## N#Cc1ccc(N2CCCC2C(=O)NC2CC2)cn1 (configuration not stated)
50 µM
  Percent Effect: 0.7704%

## O=C(c1ccccc1-n1cccn1)N1CCSCC1
50 µM
  Percent Effect: 5.631%

## Cc1nn(C)c2c(=O)n(C)c(NCC3CCCO3)nc12 (configuration not stated)
10 µM
  Percent Effect: 10.39%

## CC(C)(C)c1ccc(-n2ncc3c2CCCC3N)cc1 (configuration not stated)
10 µM
  Percent Effect: 50.93%
